For some assays here: Measured potencies and affinities stand elsewhere. Active and inactive are the calls of the source. Unless noted, how the calls were made is not given here.
Tests used:
[1] = antimalarial activity against Dd2 strain (AID 2302;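 active means growth inhibition above 50% at the single 2 µM test dose, taken to imply half-maximal potency below 2 µM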;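 further: 0% = DMSO untreated growth and 100% = chloroquine plus artemisinin killed control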); settings: P. falciparum Dd2 in RBCs, LDH growth readout, 72 h; at 2 µM; stronger effect = higher value
[2] = human hepatoma cell viability loss – ATP luminescence, cytotoxicity control for P. falciparum antimalarial project, primary screen (AID 2303;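 active means inhibition above 50%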;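 further: 0% = DMSO wells and 100% = digitonin-killed cells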); settings: HepG2 viability, 24-48 h, at 10 µM, stronger effect = higher value
[3] = target: L-lactate dehydrogenase (Plasmodium falciparum (isolate CDC / Honduras)) (UniProt Q27743); assay: PfLDH activity inhibition – cell lysate, 3D7 strain, counter-screen for P. falciparum growth inhibition project (AID 2304);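 further: 0% = vehicle and 100% = reference inhibitor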; settings: P. falciparum 3D7 crude extract, LDH APAD/NBT absorbance; at 2 µM; stronger effect = higher value
[4] = inhibition of 3D7 malaria parasite growth – strain 3D7 (AID 2306);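 further: 0% = DMSO wells and 100% = chloroquine plus artemisinin control wells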; settings: P. falciparum 3D7 erythrocytic growth, LDH absorbance, 72 h; at 2 µM; stronger effect = higher value
[5] = target: Calcium-dependent protein kinase 1 (Plasmodium falciparum (isolate 3D7)) (UniProt P62344); assay: PfCDPK1 kinase inhibitors, biochemical, TCAMS library (AID 1159585; cut-off not given, nearly all actives have IC50 up to about 0.98 µM;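 further: inhibitors leave more ATP so luminescence rises with inhibition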); settings: recombinant PfCDPK1, Kinase-Glo ATP depletion luminescence
[6] = target: Plasmodium falciparum protein kinase 6 (PK6, PF3D7_1337100) (UniProt Q8IDW1); assay: PfPK6 kinase inhibitors, biochemical, TCAMS library (AID 1159586); settings: recombinant PfPK6, Kinase-Glo ATP depletion luminescence
[7] = target: Protein kinase 7 (PK7), Plasmodium falciparum 3D7 (PF3D7_0213400) (UniProt Q7YTF7); assay: inhibition of Plasmodium PK7 catalytic activity – biochemical, TCAMS antimalarial set, Kinase-Glo luminescence (AID 1159587); settings: recombinant PfPK7, Kinase-Glo ATP depletion luminescence
[8] = target: Calcium-dependent protein kinase 4 (Plasmodium falciparum (isolate 3D7)) (UniProt Q8IBS5); assay: PfCDPK4 kinase inhibitors, biochemical, TCAMS library (AID 1159588; cut-off not given, nearly all actives have IC50 up to about 0.91 µM); settings: recombinant PfCDPK4, Kinase-Glo ATP depletion luminescence
Chain of Calcium-dependent protein kinase 4 (Plasmodium falciparum (isolate 3D7)) (Q8IBS5 whole entry, looked up): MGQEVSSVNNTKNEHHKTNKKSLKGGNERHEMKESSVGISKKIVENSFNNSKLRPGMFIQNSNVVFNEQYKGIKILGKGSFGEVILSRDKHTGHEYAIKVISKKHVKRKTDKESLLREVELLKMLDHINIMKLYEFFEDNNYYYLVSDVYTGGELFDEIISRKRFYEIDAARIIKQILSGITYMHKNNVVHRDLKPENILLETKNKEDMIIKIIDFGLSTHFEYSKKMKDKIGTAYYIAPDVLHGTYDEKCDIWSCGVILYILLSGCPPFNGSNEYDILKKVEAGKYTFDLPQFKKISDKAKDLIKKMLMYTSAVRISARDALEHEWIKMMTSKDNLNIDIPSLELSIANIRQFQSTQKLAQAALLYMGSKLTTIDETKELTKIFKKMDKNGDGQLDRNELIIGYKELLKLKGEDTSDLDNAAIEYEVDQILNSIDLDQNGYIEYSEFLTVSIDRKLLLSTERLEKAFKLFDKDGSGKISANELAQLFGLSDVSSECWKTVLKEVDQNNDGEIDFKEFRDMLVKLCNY

Chain of Protein kinase 7 (PK7), Plasmodium falciparum 3D7 (PF3D7_0213400) (Q7YTF7 1-343): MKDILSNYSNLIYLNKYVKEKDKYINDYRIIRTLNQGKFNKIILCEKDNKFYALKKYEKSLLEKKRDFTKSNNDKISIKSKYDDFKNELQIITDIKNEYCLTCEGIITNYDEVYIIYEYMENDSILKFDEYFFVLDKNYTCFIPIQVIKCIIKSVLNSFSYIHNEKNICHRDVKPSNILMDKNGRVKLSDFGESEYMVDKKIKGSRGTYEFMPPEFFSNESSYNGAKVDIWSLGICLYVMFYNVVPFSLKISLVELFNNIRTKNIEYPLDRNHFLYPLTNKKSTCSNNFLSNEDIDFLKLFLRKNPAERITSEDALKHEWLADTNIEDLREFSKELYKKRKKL
Chain of Calcium-dependent protein kinase 1 (Plasmodium falciparum (isolate 3D7)) (P62344 whole entry, looked up): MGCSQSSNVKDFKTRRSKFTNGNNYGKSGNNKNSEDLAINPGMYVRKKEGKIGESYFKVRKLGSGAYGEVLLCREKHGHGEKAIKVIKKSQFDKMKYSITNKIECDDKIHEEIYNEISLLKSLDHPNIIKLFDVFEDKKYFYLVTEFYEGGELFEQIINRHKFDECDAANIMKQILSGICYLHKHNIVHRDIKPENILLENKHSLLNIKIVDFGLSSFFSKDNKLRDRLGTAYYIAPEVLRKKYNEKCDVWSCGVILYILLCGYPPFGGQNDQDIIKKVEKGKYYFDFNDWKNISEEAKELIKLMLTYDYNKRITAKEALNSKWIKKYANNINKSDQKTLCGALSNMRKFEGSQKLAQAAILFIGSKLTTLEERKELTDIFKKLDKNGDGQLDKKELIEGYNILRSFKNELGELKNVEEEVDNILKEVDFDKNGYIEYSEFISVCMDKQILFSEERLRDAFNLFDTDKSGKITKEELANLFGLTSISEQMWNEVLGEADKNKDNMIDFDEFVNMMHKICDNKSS
Chain of L-lactate dehydrogenase (Plasmodium falciparum (isolate CDC / Honduras)) (Q27743 whole entry, looked up): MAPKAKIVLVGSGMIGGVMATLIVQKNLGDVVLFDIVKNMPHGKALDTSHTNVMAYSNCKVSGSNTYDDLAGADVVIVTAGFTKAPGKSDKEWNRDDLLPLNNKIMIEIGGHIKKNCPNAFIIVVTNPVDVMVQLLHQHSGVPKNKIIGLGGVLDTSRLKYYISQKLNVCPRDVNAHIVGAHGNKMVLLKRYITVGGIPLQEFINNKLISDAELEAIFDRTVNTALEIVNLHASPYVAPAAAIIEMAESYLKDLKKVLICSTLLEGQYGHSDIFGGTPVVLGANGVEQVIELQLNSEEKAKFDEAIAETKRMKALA
Chain of Plasmodium falciparum protein kinase 6 (PK6, PF3D7_1337100) (Q8IDW1 1-305): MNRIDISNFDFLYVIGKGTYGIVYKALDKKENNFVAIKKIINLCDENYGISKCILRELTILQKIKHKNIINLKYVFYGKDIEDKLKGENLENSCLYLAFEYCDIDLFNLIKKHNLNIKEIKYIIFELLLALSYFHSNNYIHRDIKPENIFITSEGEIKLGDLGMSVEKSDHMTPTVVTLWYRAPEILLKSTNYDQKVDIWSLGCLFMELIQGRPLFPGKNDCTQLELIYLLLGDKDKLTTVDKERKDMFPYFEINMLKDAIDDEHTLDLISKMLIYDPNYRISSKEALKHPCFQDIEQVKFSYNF

Fc1ccc(NC(=S)NCCc2ccccc2)cc1
active: growth inhibition [4] 99%
inactive: growth inhibition [1] 0% | inhibition [2] -1% | inhibition [3] 3% | outcome [5] | outcome [6] | outcome [7] | outcome [8]

Cn1cc(CN2CCCC(COC(c3ccccc3)c3ccccc3)C2)cn1 (stereo not given)
inactive: inhibition [2] 24% | inhibition [3] 0% | outcome [5] | outcome [6] | outcome [7] | outcome [8]
active: growth inhibition [1] 99% | growth inhibition [4] 99%

CCN(CC)CCCC(C)Nc1cc(C=Cc2ccc([N+](=O)[O-])cc2)nc2ccc(OC)cc12 (stereo not given)
inactive: inhibition [2] 37% | inhibition [3] 4% | outcome [5] | outcome [6] | outcome [7] | outcome [8]
active: growth inhibition [1] 100% | growth inhibition [4] 100%

COc1ccc2c(ccc3c2ncc2c(=O)n(-c4ccccc4)[nH]c23)c1
active: growth inhibition [1] 92% | growth inhibition [4] 95%
inactive: inhibition [2] -2% | inhibition [3] 4% | outcome [5] | outcome [6] | outcome [7] | outcome [8]

COCCNCc1cccc(-c2ccccc2CN(C(=O)c2ccc3c(c2)OCO3)c2ccc(OC)cc2)c1
active: growth inhibition [4] 90%
inactive: growth inhibition [1] 46% | inhibition [2] 6% | inhibition [3] 2% | outcome [5] | outcome [6] | outcome [7] | outcome [8]

CC1(C)N=C(N)N=C(N)N1OCCc1ccc(N)cc1
active: growth inhibition [1] 95% | inhibition [2] 65% | growth inhibition [4] 93%
inactive: inhibition [3] -6% | outcome [5] | outcome [6] | outcome [7] | outcome [8]

CN1CC[C@@H](Oc2cc(CNC(=O)c3ccc(-c4ccc(Cl)cc4)s3)ccc2C(F)(F)F)C1
active: growth inhibition [1] 64% | growth inhibition [4] 93%
inactive: inhibition [2] 40% | inhibition [3] 2% | outcome [5] | outcome [6] | outcome [7] | outcome [8]

CCCC1(NC[C@@H](O)[C@H](Cc2ccccc2)NC(=O)c2cc(NCC)cc(N3CCCCS3(=O)=O)c2)CCC1
inactive: inhibition [2] -8% | inhibition [3] -1% | outcome [5] | outcome [6] | outcome [7] | outcome [8]
active: growth inhibition [1] 86% | growth inhibition [4] 100%

COCc1nc(N)nc(N)c1-c1ccc(Cl)c(Cl)c1
active: growth inhibition [4] 84%
inactive: growth inhibition [1] 1% | inhibition [2] 4% | inhibition [3] -1% | outcome [5] | outcome [6] | outcome [7] | outcome [8]

CCSc1ccccc1CON1C(N)=NC(N)=NC1(C)C
inactive: growth inhibition [1] 10% | inhibition [3] -3% | outcome [5] | outcome [6] | outcome [7] | outcome [8]
active: inhibition [2] 62% | growth inhibition [4] 96%

Cc1ccccc1OCC(=O)Nc1ccc(-c2nc3cc4ccccc4cc3[nH]2)cc1
active: growth inhibition [1] 51% | growth inhibition [4] 102%
inactive: inhibition [2] 24% | inhibition [3] 2% | outcome [5] | outcome [6] | outcome [7] | outcome [8]

COc1cc2nc(N3CCN(C(=O)c4c(Cl)nsc4-c4ccccc4Cl)CC3)nc(N)c2cc1OC
active: growth inhibition [1] 101% | inhibition [2] 57% | growth inhibition [4] 100%
inactive: inhibition [3] -6% | outcome [5] | outcome [6] | outcome [7] | outcome [8]

Cn1c(=O)c2nc(-c3ccc(Cl)cc3)nnc2n(CCCC#N)c1=O
inactive: inhibition [2] 6% | inhibition [3] 6% | outcome [5] | outcome [6] | outcome [7] | outcome [8]
active: growth inhibition [1] 98% | growth inhibition [4] 99%

O=C(NCC1COc2ccccc2O1)c1cnc2c(c1)nc(-c1cnc(-c3ccccc3)[nH]1)n2CCSCc1c(F)cccc1Cl (stereo not given)
inactive: growth inhibition [1] 10% | inhibition [2] 6% | inhibition [3] 4% | outcome [5] | outcome [6] | outcome [7] | outcome [8]
active: growth inhibition [4] 95%

CCNc1cc(C(=O)N[C@@H](Cc2ccccc2)[C@H](O)CNC2CCCCC2)cc(N2CCCCS2(=O)=O)c1
active: growth inhibition [1] 98% | growth inhibition [4] 99%
inactive: inhibition [2] 11% | inhibition [3] -4% | outcome [5] | outcome [6] | outcome [7] | outcome [8]

O=C(c1ccc(Cl)cc1)C1CCN(CCCOc2ccc3c(c2)CCNCC3)CC1
inactive: growth inhibition [1] 23% | inhibition [3] -2% | outcome [5] | outcome [6] | outcome [7] | outcome [8]
active: inhibition [2] 78% | growth inhibition [4] 93%

COc1cc(Nc2nc(N)n(C(=O)c3ccc4c(c3)OCO4)n2)cc(OC)c1OC
active: inhibition [2] 60% | growth inhibition [4] 90%
inactive: growth inhibition [1] 40% | inhibition [3] 1% | outcome [5] | outcome [6] | outcome [7] | outcome [8]

CCCc1ccc(S(=O)(=O)Nc2ccc3c(c2)CCC3)cc1
inactive: growth inhibition [1] -1% | inhibition [2] 8% | inhibition [3] 1% | outcome [5] | outcome [6] | outcome [7] | outcome [8]
active: growth inhibition [4] 96%

CCCCCN1CCN(Cc2cccc(NC(=O)c3ccc(Cl)c(Cl)c3)c2)CC1
active: growth inhibition [4] 90%
inactive: growth inhibition [1] 33% | inhibition [2] 24% | inhibition [3] 3% | outcome [5] | outcome [6] | outcome [7] | outcome [8]

COc1ccc(S(=O)(=O)NCCC2CCN(CCCCCNC(=O)C=Cc3ccc(Cl)c(Cl)c3)CC2)cc1
inactive: growth inhibition [1] -2% | inhibition [2] 36% | inhibition [3] 5% | outcome [5] | outcome [6] | outcome [7] | outcome [8]
active: growth inhibition [4] 87%

CCc1cn2c3c(cc(C(=O)N[C@@H](Cc4cccc(Cl)c4)[C@H](O)CNC4CCCCC4)cc13)N(C)S(=O)(=O)CC2
active: growth inhibition [1] 98% | growth inhibition [4] 97%
inactive: inhibition [2] 12% | inhibition [3] 2% | outcome [5] | outcome [6] | outcome [7] | outcome [8]

COc1ccc(-c2cccc(NC(=O)c3cccc(Cl)c3)c2)cc1CN1CCCN(C)CC1
active: growth inhibition [1] 99% | growth inhibition [4] 101%
inactive: inhibition [2] 20% | inhibition [3] 6% | outcome [5] | outcome [6] | outcome [7] | outcome [8]

COc1cc(CN2CCC(C(=O)Nc3ccc(-c4cccc(C)c4)cc3)CC2)ccc1O
inactive: inhibition [2] 25% | inhibition [3] 3% | outcome [5] | outcome [6] | outcome [7] | outcome [8]
active: growth inhibition [1] 85% | growth inhibition [4] 100%

CC(=O)NC1=NC(C)(C)N(OCc2ccc(Cl)c(Cl)c2)C(NC(C)=O)=N1
active: growth inhibition [1] 97% | inhibition [2] 68% | growth inhibition [4] 94%
inactive: inhibition [3] -5% | outcome [5] | outcome [6] | outcome [7] | outcome [8]

O=S(=O)(c1cccc(Br)c1)N1CCCCC(c2ccc(C(F)(F)F)cc2)=N1
active: growth inhibition [1] 92% | growth inhibition [4] 91%
inactive: inhibition [2] 30% | inhibition [3] -4% | outcome [5] | outcome [6] | outcome [7] | outcome [8]

CCNC(=O)Nc1ccc(N(C)c2ccnc(NC3CC3)n2)cc1
inactive: inhibition [2] 21% | inhibition [3] -5% | outcome [5] | outcome [6] | outcome [7] | outcome [8]
active: growth inhibition [1] 80% | growth inhibition [4] 100%

O=[N+]([O-])c1cccc(NC(=S)N2CCCN(Cc3ccc(F)cc3F)CC2)c1
inactive: inhibition [2] 5% | inhibition [3] -1% | outcome [5] | outcome [6] | outcome [7] | outcome [8]
active: growth inhibition [1] 98% | growth inhibition [4] 99%

COc1ccc(Br)cc1/C=C/C(=O)Nc1cccc(C2CCCN(C)C2)c1 (stereo not given)
active: growth inhibition [4] 99%
inactive: growth inhibition [1] 30% | inhibition [2] 12% | inhibition [3] 1% | outcome [5] | outcome [6] | outcome [7] | outcome [8]

COc1cc(Cc2cnc(N)nc2N)ccc1OCc1ccc(-c2ccccc2C#N)cc1
inactive: growth inhibition [1] 3% | inhibition [2] 32% | inhibition [3] 6% | outcome [5] | outcome [6] | outcome [7] | outcome [8]
active: growth inhibition [4] 93%

Cc1cccc2[nH]c(-c3cccc(-c4cccc(NC(=O)C(C)CN(C)C)c4)c3)nc12 (stereo not given)
inactive: inhibition [2] 16% | inhibition [3] -3% | outcome [5] | outcome [6] | outcome [7] | outcome [8]
active: growth inhibition [1] 97% | growth inhibition [4] 101%

COc1ccc(Cc2c(C)nc3nc(N)nc(N)c3c2C)cc1
inactive: growth inhibition [1] 2% | inhibition [3] 8% | outcome [5] | outcome [6] | outcome [7] | outcome [8]
active: inhibition [2] 61% | growth inhibition [4] 93%

FC(F)(F)c1cccc(CNCC2CCN(Cc3ccc4c(c3)OCO4)CC2)c1
inactive: growth inhibition [1] 19% | inhibition [2] 21% | inhibition [3] 1% | outcome [5] | outcome [6] | outcome [7] | outcome [8]
active: growth inhibition [4] 100%

Cc1noc(-c2ccc3c(c2)CCN(CCC2CCC(NC(=O)/C=C/c4ccc(F)cc4)CC2)CC3)n1 (stereo not given)
active: growth inhibition [4] 91%
inactive: growth inhibition [1] 39% | inhibition [2] 44% | inhibition [3] 3% | outcome [5] | outcome [6] | outcome [7] | outcome [8]

Nc1nccc2ccc(-c3ccc(Oc4ccccc4)cc3)cc12
inactive: inhibition [2] 36% | inhibition [3] -3% | outcome [5] | outcome [6] | outcome [7] | outcome [8]
active: growth inhibition [1] 80% | growth inhibition [4] 98%

CN(C)CCCN(C)c1cccc2c1nc(-c1cccnc1)n2CCNCc1ccccc1
active: growth inhibition [1] 88% | growth inhibition [4] 89%
inactive: inhibition [2] 4% | inhibition [3] 4% | outcome [5] | outcome [6] | outcome [7] | outcome [8]

COc1ccc2nccc([C@@H](O)CN3CCC(NC(=O)c4cc5ccccc5[nH]4)CC3)c2c1
active: growth inhibition [1] 55% | growth inhibition [4] 96%
inactive: inhibition [2] 19% | inhibition [3] -3% | outcome [5] | outcome [6] | outcome [7] | outcome [8]

COc1cc2c(cc1N1CCN(C)CC1)N(C(=O)Nc1ccc(-c3ccncc3)c(Cl)c1Cl)CC2
inactive: growth inhibition [1] 4% | inhibition [2] 10% | inhibition [3] -6% | outcome [5] | outcome [6] | outcome [7] | outcome [8]
active: growth inhibition [4] 102%

CCN(CCCN1CCCCC1)c1cc(C)nc(Nc2cc(C)ccc2C)n1
active: growth inhibition [4] 93%
inactive: growth inhibition [1] 42% | inhibition [2] 34% | inhibition [3] 2% | outcome [5] | outcome [6] | outcome [7] | outcome [8]

c1cc(CNCC2CCCO2)cc(-c2csc(-c3nc4ccccc4[nH]3)c2)c1 (stereo not given)
active: growth inhibition [4] 91%
inactive: growth inhibition [1] 6% | inhibition [2] 5% | inhibition [3] 2% | outcome [5] | outcome [6] | outcome [7] | outcome [8]

Cn1nccc1C(=O)NCCNCc1cccc(-c2cccc(-c3nc4ccc(F)cc4[nH]3)c2)c1
active: growth inhibition [4] 100%
inactive: growth inhibition [1] 7% | inhibition [2] 38% | inhibition [3] 0% | outcome [5] | outcome [6] | outcome [7] | outcome [8]

From PubChem BioAssay
